PubChem BioAssay
The source made the active and inactive calls. Unless noted, how the calls were made is not given here.

Columns and labels:
[1] = resazurin metabolic signal in HepG2 cells – cell-based, resazurin fluorescence, 24 h, PK04 Diversity Set, profiling panel (AID 1172); details: HepG2 viability, higher = more signal
[2] = budding yeast growth changes without added modifier – OD600, strain BY4716, 24 h, basal condition, primary screen (AID 1173); details: S. cerevisiae BY4716 growth, OD600, 24 h; higher = more signal, called active from +8 up or from −8 down
[3] = viability profiling in MM1S myeloma cells – cell-based, resazurin fluorescence, basal, 24 h, PK04 Diversity Set, profiling panel (AID 1174); details: higher = more signal, called active from +8 up or from −8 down;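 further: MM1S multiple myeloma cell line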
[4] = target: Dihydroorotate dehydrogenase (quinone), mitochondrial (Plasmodium falciparum (isolate 3D7)) (UniProt Q08210); experiment: inhibition of P. falciparum DHODH – biochemical, C-terminal His tag, absorbance 600 nm, primary screen (AID 1175); details: PfDHODH enzyme, DCIP absorbance 600 nm; higher = more signal, called active from +8 up or from −8 down;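 further: recombinant parasite enzyme with a five histidine tag at its C terminus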
[5] = inhibition of PAO1 biofilm formation – strain PAO1, LB-PBS medium, absorbance 600 nm, primary screen (AID 1176); details: P. aeruginosa PAO1 growth/biofilm, A600, 12 h; higher = more signal
[6] = growth modulation of vineyard yeast isolate – strain RM11-1a, OD600, basal, 24 h, primary screen (AID 1177);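 further: cultures grown under basal conditions with no added stressor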; details: S. cerevisiae RM11-1a growth, OD600, 24 h; higher = more signal, called active from +8 up or from −8 down
[7] = growth of efflux-deficient E. coli DRC39 – strain DRC39, OD650, 24 h, E. coli filamentation inducers, primary screen (AID 1178);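 further: growth measured as culture turbidity by optical density at 650 nm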; details: E. coli DRC39 acrAB, higher = more signal, called active from +8 up or from −8 down
[8] = growth of efflux-deficient E. coli DRC39 – strain DRC39, OD650, 48 h, E. coli filamentation inducers, primary screen (AID 1179);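 further: screen aims at cell division blockers that make cells filament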; details: E. coli DRC39 delta-acrAB growth, higher = more signal, called active from +8 up or from −8 down
[9] = viability profiling in RPMI8226 myeloma cells – cell-based, resazurin fluorescence, basal, 24 h, PK04 Diversity Set, profiling panel (AID 1180); details: higher = more signal;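 further: RPMI8826 multiple myeloma cell line at 5000 cells per well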
[10] = target: E3 ubiquitin-protein ligase XIAP (Homo sapiens) (UniProt P98170); experiment: small molecules binding XIAP protein – biophysical, small-molecule microarray, fluorescence 635 nm, primary screen (AID 1181); details: higher = more signal;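 further: score merges 667 nm emission and signal to noise over triplicate slides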
[11] = tested on: XIP peptide (Xip251-270) binding; experiment: XIP fragment 251-270 binding compounds – biochemical, small-molecule microarray, fluorescence 635/667 nm, 0.1 µg/mL protein, primary screen (AID 1182); details: fluorescent protein binding, 635 nm, higher = more signal, called active from +8 up or from −8 down
XIP peptide (Xip251-270) = experiment: compounds binding XIP fragment 251-270 – biochemical, small-molecule microarray, fluorescence 635/667 nm, 0.5 µg/mL protein, primary screen (AID 1183); details: fluorescence 635 nm, higher = more signal
[12] = blood-stage malaria parasite viability loss – strain 3D7, DAPI fluorescence, 100 nL, primary screen (AID 1184);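 further: parasites grown inside human red blood cells in medium with human serum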; details: P. falciparum 3D7 growth, 3 d, higher = more signal
[13] = target: Homeobox protein Hox-A13 (Mus musculus) (UniProt Q62424); experiment: disruptors of Hoxa13 oligonucleotide interaction – biochemical, fluorescence polarization, labeled oligonucleotide, primary screen (AID 1185); details: Hoxa13:DNA binding, 15 min, higher = more signal, called active from +8 up or from −8 down
[14] = blockers of DNA damage checkpoint Chk1 activation – imaging, HeLa, hydroxyurea, phospho-Chk1 antibody, percent positive cells, primary screen (AID 1186); details: hydroxyurea-induced phospho-Chk1 immunofluorescence imaging, higher = more signal
[15] = blockers of DNA damage checkpoint Chk1 activation – imaging, HeLa, hydroxyurea, phospho-Chk1 nuclear intensity, primary screen (AID 1187); details: hydroxyurea-induced phospho-Chk1 immunofluorescence imaging, higher = more signal

Chain of Dihydroorotate dehydrogenase (quinone), mitochondrial (Plasmodium falciparum (isolate 3D7)) (Q08210 whole entry, looked up): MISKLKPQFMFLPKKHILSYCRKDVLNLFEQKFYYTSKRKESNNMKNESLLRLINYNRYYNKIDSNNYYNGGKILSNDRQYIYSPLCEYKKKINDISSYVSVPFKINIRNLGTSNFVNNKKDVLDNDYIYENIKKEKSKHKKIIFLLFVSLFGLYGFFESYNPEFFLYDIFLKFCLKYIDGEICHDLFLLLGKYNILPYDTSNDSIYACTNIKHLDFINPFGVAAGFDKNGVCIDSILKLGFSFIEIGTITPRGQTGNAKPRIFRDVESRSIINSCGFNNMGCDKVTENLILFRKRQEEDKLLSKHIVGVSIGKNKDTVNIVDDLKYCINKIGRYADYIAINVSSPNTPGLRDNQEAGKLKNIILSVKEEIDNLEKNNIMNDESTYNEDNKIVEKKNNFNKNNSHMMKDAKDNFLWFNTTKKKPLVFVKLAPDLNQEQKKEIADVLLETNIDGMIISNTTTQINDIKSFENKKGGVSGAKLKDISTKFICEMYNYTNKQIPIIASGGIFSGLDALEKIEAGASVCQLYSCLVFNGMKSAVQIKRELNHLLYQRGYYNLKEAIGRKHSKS
Chain of Homeobox protein Hox-A13 (Mus musculus) (Q62424 whole entry, looked up): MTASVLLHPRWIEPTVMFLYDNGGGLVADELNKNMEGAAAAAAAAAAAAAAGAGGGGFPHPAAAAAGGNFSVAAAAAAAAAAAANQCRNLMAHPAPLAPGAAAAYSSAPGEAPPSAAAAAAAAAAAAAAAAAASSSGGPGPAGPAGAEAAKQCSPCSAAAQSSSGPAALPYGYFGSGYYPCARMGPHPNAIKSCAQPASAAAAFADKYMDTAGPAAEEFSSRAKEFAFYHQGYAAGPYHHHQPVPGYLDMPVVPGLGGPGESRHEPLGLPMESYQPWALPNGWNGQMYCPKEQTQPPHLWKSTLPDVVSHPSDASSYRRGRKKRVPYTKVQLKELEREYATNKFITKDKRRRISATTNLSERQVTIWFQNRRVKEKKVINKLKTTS
Chain of E3 ubiquitin-protein ligase XIAP (Homo sapiens) (P98170 whole entry, looked up, the tested form may be a part): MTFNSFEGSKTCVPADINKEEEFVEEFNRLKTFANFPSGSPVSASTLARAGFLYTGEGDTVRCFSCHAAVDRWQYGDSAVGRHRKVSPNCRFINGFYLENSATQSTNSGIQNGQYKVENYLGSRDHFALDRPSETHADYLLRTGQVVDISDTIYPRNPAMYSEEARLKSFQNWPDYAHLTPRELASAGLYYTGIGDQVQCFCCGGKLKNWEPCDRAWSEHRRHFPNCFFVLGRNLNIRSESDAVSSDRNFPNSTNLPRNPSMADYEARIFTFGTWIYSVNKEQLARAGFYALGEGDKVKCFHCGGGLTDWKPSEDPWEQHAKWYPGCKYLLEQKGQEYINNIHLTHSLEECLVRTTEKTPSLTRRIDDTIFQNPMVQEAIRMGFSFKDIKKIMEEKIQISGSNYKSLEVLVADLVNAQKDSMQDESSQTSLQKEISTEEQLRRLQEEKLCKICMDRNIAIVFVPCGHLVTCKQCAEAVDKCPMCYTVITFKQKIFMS

SMILES	z-score [1]	z-score [2]	z-score [3]	composite z-score [4]	z-score [5]	z-score [6]	z-score [7]	z-score [8]	z-score [9]	composite z-score [10]	composite z-score [11]	composite z-score (XIP peptide (Xip251-270))	z-score [12]	z-score [13]	z-score [14]	z-score [15]
CC(C)OC(=O)CC(=O)CC(O)c1ccc(C#N)cc1 (centres undefined)	0.602	-0.0106 (inactive)	0.8 (inactive)	-1.12 (inactive)	-0.088 (inactive)	-0.608 (inactive)	-0.0611 (inactive)	1.44 (inactive)	1.43	-0.194	3.17 (inactive)	0.21	0.393	-0.306 (inactive)	-1.26 (inactive)	-1.44 (inactive)
CCN(CC)c1ccc(N2CC=CC34O[C@@H]5C=CCCOC(=O)C5[C@H]3C(=O)N(CCCCCO)[C@@H]4C2=O)cc1 (some centres undefined)	1.72	-0.8 (inactive)	0.974 (inactive)	-0.644 (inactive)	0.165 (inactive)	-0.866 (inactive)	2.21 (inactive)	2.23 (inactive)	1.16	0.354	0.235 (inactive)	-0.782	0.315	-5.22 (inactive)	0.234 (inactive)	0.711 (inactive)
CC1CC/C=C\[C@H]2OC34C=CCN(Cc5ccccc5)C(=O)[C@H]3N(CCCCCO)C(=O)[C@@H]4C2C(=O)O1 (some centres undefined)	-0.0371	-0.308 (inactive)	0.521 (inactive)	-0.419 (inactive)	-0.565 (inactive)	0.0882 (inactive)	0.443 (inactive)	0.667 (inactive)	0.461	-0.0062	-0.0864 (inactive)	0.525	1.65	-5.11 (inactive)	-0.0458 (inactive)	-0.0669 (inactive)
CC(=CC1CCCCC1)[C@@H](NC(=O)c1ccc(C(F)(F)F)cc1)c1ccc(-c2ccccc2)cc1	0.0536	1.08 (inactive)	-0.549 (inactive)	-0.468 (inactive)	1.31 (inactive)	0.088 (inactive)	-1.16 (inactive)	-0.822 (inactive)	-0.18	-0.115	-0.138 (inactive)	-0.569	-0.0178	-1.48 (inactive)	0.191 (inactive)	0.498 (inactive)
C=C(C(=O)CC[C@H](OC(C)=O)c1ccc(OCCO)cc1)C(C)C	0.163	-16.2 (active)	0.192 (inactive)	-8.01 (active)	-1.21 (inactive)	-21.4 (active)	-0.135 (inactive)	0.204 (inactive)	-0.349	-0.177	0.0512 (inactive)	0.601	-2.57	-3.14 (inactive)	0.772 (inactive)	-0.0365 (inactive)
CN1C(=O)C2C(C1=O)C1C=C(CCCO)C2C(c2cccs2)N1C (centres undefined)	-0.341	-0.37 (inactive)	-0.739 (inactive)	-1.36 (inactive)	-0.146 (inactive)	0.185 (inactive)	0.469 (inactive)	0.742 (inactive)	-0.626	-0.412	-0.119 (inactive)	-0.0427	0.404	-9.72 (active)	0.207 (inactive)	-0.0851 (inactive)
COC(=O)[C@@]1(Cc2ccc(F)cc2)[C@H]2c3cc(C(=O)N4CCCC4)n(Cc4cccc5ccccc45)c3C[C@H]2CN1C(=O)c1ccccc1	-0.296	1.28 (inactive)	-1.53 (inactive)	-0.422 (inactive)	0.784 (inactive)	0.0161 (inactive)	-1.11 (inactive)	-0.974 (inactive)	-1.25	0.487	0.702 (inactive)	0.0322	-1.74	-4.87 (inactive)	-0.704 (inactive)	-0.576 (inactive)
O=C1O[C@H](c2ccccc2)[C@H](c2ccccc2)N2[C@H]1[C@@H](C(=O)N1CCN(c3ncccn3)CC1)[C@]1(C(=O)Nc3ccccc31)[C@H]2c1ccc(OCCO)cc1	1.42	1.4 (inactive)	0.792 (inactive)	1.12 (inactive)	1.55 (inactive)	1.81 (inactive)	0.774 (inactive)	0.0049 (inactive)	0.368	0.109	-0.161 (inactive)	0.219	-2.39	2.46 (inactive)	-0.54 (inactive)	-1.1 (inactive)
CC(C)(C)OC(=O)CC[C@@]1(C(=O)O)N=C(c2ccc(OCCCO)cc2)O[C@@H]1c1ccccc1N=[N+]=[N-]	0.166	0.523 (inactive)	-0.789 (inactive)	0.0016 (inactive)	0.659 (inactive)	0.0589 (inactive)	0.428 (inactive)	0.367 (inactive)	-0.105	-0.187	1.37 (inactive)	-0.333	0.603	-5.2 (inactive)	-0.157 (inactive)	-0.51 (inactive)
